Results published in PubChem BioAssay (Tox21).
Several values for one entry are separate records, joined by “and”; a condition that tells them apart may be missing. Identical values can stand only once. Results filed as inconclusive are left out. Where a call stands in place of a potency, no number is given. The source holds several records for some structures; these can differ, active in one and inactive in another. Activity calls are given as the source filed them. Unless noted, calls come from the whole dose curve; as a rule, active = well fitted curve in the direction sought with a large enough effect in the repeat runs; inconclusive = weak or mixed curves; inactive = no such curve, though single readings can be large; an effect the other way counts as inactive or inconclusive.

Experiments:
[1] = target: Luciferin 4-monooxygenase (Photinus pyralis) (UniProt P08659); test: qHTS assay to identify small molecule inhibitors of firefly luciferase (AID 1224835); note: nearly all actives have a fitted effect of over 25% in size; note: potency is the fitted concentration of half-maximal effect
Summary of the method: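 Quantitative HTS format; KM concentrations of both substrates. Purified P. pyralis FLuc activity quantified from luminescence images.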

[2] = qHTS assay to identify small molecule agonists of the constitutive androstane receptor (CAR) signaling pathway - cell viability counter screen (AID 1224836); note: nearly all actives have a fitted effect of over 45% in size; note: potency is the fitted concentration of half-maximal effect
Summary of the method: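 Cell viability multiplexed with the CAR agonist screen: CellTiter-Fluor fluorescence after 23 hr at 37 C. HepG2-CYP2B6-hCAR cells got compounds at 15 concentrations with PK11195 at 0.75 uM final.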

[3] = qHTS assay to identify small molecule antagonists of the constitutive androstane receptor (CAR) signaling pathway - cell viability counter screen (AID 1224837); note: nearly all actives have a fitted effect of over 45% in size; note: potency is the fitted concentration of half-maximal effect
Summary of the method: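 To flag cytotoxic false antagonists, HepG2 hCAR/CYP2B6-2.2kb cells were treated 23 hr with 15-concentration compound series and 50 nM CITCO at 37 C/5% CO2; CellTiter-Fluor fluorescence was the measured end point.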

[4] = target: Nuclear receptor subfamily 1 group I member 3 (Homo sapiens) (UniProt Q14994); test: qHTS assay to identify small molecule antagonists of the constitutive androstane receptor (CAR) signaling pathway (AID 1224838);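 note: HepG2 cells stably expressing hCAR with CYP2B6 luciferase reporter stimulated by CITCO; nearly all actives have a fitted effect of over 40% in size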; note: potency is the fitted concentration of half-maximal effect
Summary of the method: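 Human hepatoma HepG2 cells expressing hCAR and a CYP2B6 promoter (2.2 kb) luciferase construct; compound titration (15 points) with 50 nM CITCO final, 24 h at 37 C/5% CO2; luminescence via ONE-Glo after 30 min at room temperature.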

[5] = target: Nuclear receptor subfamily 1 group I member 3 (Homo sapiens) (UniProt Q14994); test: qHTS assay to identify small molecule agonists of the constitutive androstane receptor (CAR) signaling pathway (AID 1224839); note: nearly all actives have a fitted effect of over 15% in size; note: potency is the fitted concentration of half-maximal effect
Summary of the method: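 Luminescent ONE-Glo read-out after 24 hr, 37 C exposure of double-stable HepG2-CYP2B6-hCAR reporter cells to a 15-point compound series, in the presence of 0.75 uM PK11195 (final).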

[6] = qHTS assay to identify small molecule antagonists of the estrogen related receptor signaling pathway with the pleiotropic PPARgamma coactivator (PGC) from Tox21 10K library - cell viability counter screen (AID 1224840; active = well fitted cell-killing curve with a large enough effect in the repeat runs, not every such curve was filed as active; note: nearly all actives have a fitted effect of over 40% in size; note: potency is the fitted concentration of half-maximal effect)
Summary of the method: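 Seeded PGC/ERR cells (2,000/well, 6 h, 37 C/5% CO2) get compound by pin tool; 17.5 h incubation at 37 C; CellTiter-Fluor added, 30 min, fluorescence measured.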

[7] = target: Thyrotropin receptor (Homo sapiens) (UniProt P16473); test: qHTS assay to identify small molecule agonists of the thyroid stimulating hormone receptor (TSHR) signaling pathway (AID 1224843; calls by dose curve; note: nearly all actives have a fitted effect of over 45% in size)
Summary of the method: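 Compounds are titrated over 15 concentrations, in triplicate, onto TSHR-HEK293 cells seeded at 800/well. Plates sit 30 min at room temperature before cAMP-d2 and anti-cAMP cryptate are added; signal is read after a further hour.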

[8] = qHTS assay to identify small molecule agonists of the hypoxia (HIF-1) signaling pathway - cell viability counter screen (AID 1224844; calls by dose curve; note: nearly all actives have a fitted effect of over 50% in size; note: potency is the fitted concentration of half-maximal effect)
Summary of the method: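 HRE-bla ME-180; 0.5% dFBS; cpd 17 h, 37C, 5% CO2; CellTiter-Glo lum., 30 min RT, post-FRET read, same wells.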

[9] = qHTS assay to identify small molecule antagonists of the estrogen related receptor signaling pathway with the pleiotropic PPARgamma coactivator (PGC) from Tox21 10K library (AID 1224841; call rule not given here; note: actives are mostly falling curves and most rising ones were filed inactive; nearly all actives have a fitted effect of over 50% in size; note: potency is the fitted concentration of half-maximal effect)
Summary of the method: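 Test chemicals dissolved in DMSO were applied to pre-incubated (6 h) PGC/ERR cells at 2,000 cells/well for an 18 h, 37 C treatment; reporter luminescence was then read using One-Glo.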

[10] = qHTS assay to identify small molecule agonists of the estrogen related receptor signaling pathway with the pleiotropic PPARgamma coactivator (PGC) from Tox21 10K library (AID 1224842); note: nearly all actives have a fitted effect of over 15% in size
Summary of the method: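 PGC/ERR reporter cells (NTP line) were seeded 2,000 per well, rested 6 h at 37 C/5% CO2, then pin-dosed with compounds in DMSO for 18 h at 37 C; luciferase read by One-Glo luminescence after 30 min at room temperature.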

Sequence of Thyrotropin receptor (Homo sapiens) (P16473 whole entry, looked up): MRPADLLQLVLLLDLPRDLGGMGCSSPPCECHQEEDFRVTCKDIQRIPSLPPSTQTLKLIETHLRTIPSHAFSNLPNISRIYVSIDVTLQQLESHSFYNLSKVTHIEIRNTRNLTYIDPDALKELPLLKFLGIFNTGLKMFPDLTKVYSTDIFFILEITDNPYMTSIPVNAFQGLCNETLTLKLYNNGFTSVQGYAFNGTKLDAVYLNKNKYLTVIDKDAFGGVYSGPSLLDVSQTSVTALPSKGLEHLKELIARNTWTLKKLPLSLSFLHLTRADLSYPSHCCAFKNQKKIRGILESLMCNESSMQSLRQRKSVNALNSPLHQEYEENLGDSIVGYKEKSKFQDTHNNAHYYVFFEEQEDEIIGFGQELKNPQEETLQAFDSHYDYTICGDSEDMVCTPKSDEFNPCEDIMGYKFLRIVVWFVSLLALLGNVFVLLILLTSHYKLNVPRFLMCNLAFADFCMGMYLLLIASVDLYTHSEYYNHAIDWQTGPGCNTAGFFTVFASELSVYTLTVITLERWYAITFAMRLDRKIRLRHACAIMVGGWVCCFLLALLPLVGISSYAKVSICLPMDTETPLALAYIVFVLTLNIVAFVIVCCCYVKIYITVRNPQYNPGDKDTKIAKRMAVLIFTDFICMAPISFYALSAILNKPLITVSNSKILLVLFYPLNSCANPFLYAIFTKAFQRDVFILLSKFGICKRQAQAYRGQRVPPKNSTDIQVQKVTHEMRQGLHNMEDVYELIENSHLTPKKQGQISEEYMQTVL
Sequence of Luciferin 4-monooxygenase (Photinus pyralis) (P08659 whole entry, looked up): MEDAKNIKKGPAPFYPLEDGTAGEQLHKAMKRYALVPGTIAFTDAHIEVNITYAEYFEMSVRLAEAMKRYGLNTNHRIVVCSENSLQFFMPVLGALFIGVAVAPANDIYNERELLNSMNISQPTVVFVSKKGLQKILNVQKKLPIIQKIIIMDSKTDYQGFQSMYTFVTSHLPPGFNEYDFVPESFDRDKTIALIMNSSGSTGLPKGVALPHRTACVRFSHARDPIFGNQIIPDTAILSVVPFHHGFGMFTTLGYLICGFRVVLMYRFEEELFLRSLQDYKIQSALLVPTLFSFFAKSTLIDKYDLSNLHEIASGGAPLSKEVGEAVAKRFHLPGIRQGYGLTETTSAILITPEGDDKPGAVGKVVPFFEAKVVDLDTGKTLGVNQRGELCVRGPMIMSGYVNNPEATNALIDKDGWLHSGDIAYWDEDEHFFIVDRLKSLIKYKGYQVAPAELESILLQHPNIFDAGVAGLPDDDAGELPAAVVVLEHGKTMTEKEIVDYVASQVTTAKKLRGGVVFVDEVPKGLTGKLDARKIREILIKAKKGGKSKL
Sequence of Nuclear receptor subfamily 1 group I member 3 (Homo sapiens) (Q14994 whole entry, looked up): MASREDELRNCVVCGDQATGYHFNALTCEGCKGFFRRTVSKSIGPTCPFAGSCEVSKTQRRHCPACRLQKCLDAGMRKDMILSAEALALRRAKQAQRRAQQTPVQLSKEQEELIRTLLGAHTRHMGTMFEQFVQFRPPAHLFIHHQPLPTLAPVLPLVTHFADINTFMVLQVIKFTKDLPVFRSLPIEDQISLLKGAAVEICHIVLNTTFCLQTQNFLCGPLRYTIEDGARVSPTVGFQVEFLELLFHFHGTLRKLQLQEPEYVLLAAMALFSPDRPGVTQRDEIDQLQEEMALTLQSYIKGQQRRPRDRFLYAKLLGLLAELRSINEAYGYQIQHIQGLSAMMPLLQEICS

## CC(=O)OCC1=C(C(=O)O)N2C(=O)[C@@H](NC(=O)Cc3cccs3)[C@H]2SC1
[1]
  Potency: inactive
[2]
  Potency: inactive
[3]
  Potency: inactive
[4]
  Potency: inactive
[5]
  Potency: inactive
[6]
  Potency: inactive
[7]
  Potency: inactive
[8]
  Potency: inactive

## C[N+]1([O-])CCOCC1
[1]
  Potency: inactive
[2]
  Potency: inactive
[3]
  Potency: inactive
[4]
  Potency: inactive
[5]
  Potency: inactive
[6]
  Potency: inactive
[9]
  Potency: inactive
[10]
  Potency: inactive
[7]
  Potency: inactive
[8]
  Potency: inactive

## O=C(O)Cn1cnnn1
[1]
  Potency: inactive
[2]
  Potency: inactive
[3]
  Potency: inactive
[4]
  Potency: inactive
[5]
  Potency: inactive
[6]
  Potency: inactive
[9]
  Potency: inactive
[10]
  Potency: inactive
[7]
  Potency: inactive
[8]
  Potency: inactive

## CCCCC/C=C/CC1CC(=O)OC1=O (stereo unspecified)
[1]
  Potency: inactive
[2]
  Potency: inactive
[3]
  Potency: inactive
[4]
  Potency: inactive
[5]
  Potency: inactive
[6]
  Potency: inactive
[9]
  Potency: inactive
[10]
  Potency: inactive
[7]
  Potency: inactive
[8]
  Potency: inactive

## CO[Si](OC)(OC)c1ccccc1
[1]
  Potency: inactive
[2]
  Potency: inactive
[3]
  Potency: inactive
[4]
  Potency: inactive
[5]
  Potency: inactive
[6]
  Potency: inactive
[9]
  Potency: inactive
[10]
  Potency: inactive
[7]
  Potency: inactive
[8]
  Potency: inactive

## c1ccc2n[nH]nc2c1
[1]
  Potency: inactive
[2]
  Potency: inactive
[3]
  Potency: inactive
[4]
  Potency: inactive
[5]
  Potency: inactive
[6]
  Potency: inactive
[7]
  Potency: inactive
[8]
  Potency: inactive

## CC(C)C(=O)c1c(C(C)C)nn2ccccc12
[1]
  Potency: inactive
[2]
  Potency: inactive
[3]
  Potency: inactive
[4]
  Potency: inactive
[5]
  Potency: 23.7 µM (active)
[6]
  Potency: inactive
[9]
  Potency: inactive
[10]
  Potency: inactive
[8]
  Potency: inactive

## C1COC(NC(C2CC2)C2CC2)=N1
[1]
  Potency: inactive
[2]
  Potency: inactive
[3]
  Potency: inactive
[4]
  Potency: inactive
[5]
  Potency: inactive
[6]
  Potency: inactive
[9]
  Potency: inactive
[10]
  Potency: inactive
[7]
  Potency: inactive

## CCCCOCCOC(=O)c1ccccc1C(=O)OCCOCCCC
[1]
  Potency: inactive
[2]
  Potency: inactive
[3]
  Potency: inactive
[4]
  Potency: inactive
[5]
  Potency: inactive
[6]
  Potency: inactive
[9]
  Potency: 16.9 µM (active) and inactive
[10]
  Potency: inactive
[7]
  Potency: inactive
[8]
  Potency: inactive

## Cc1c(O)cccc1C(=O)N[C@@H](CSc1ccccc1)[C@H](O)CN1C[C@H]2CCCC[C@H]2C[C@H]1C(=O)NC(C)(C)C
[1]
  Potency: inactive
[2]
  Potency: 26.6 µM (active) and 23.7 µM (active)
[3]
  Potency: 26.6 µM (active) and 11.9 µM (active)
[4]
  Potency: 59.5 µM (active) and 26.6 µM (active)
[5]
  Potency: inactive
[6]
  Potency: 9.43 µM (active)
[10]
  Potency: inactive
[7]
  Potency: inactive
[8]
  Potency: 12 µM (active) and inactive

## C/C=C/c1ccc(OCC)c(O)c1
[1]
  Potency: 31.7 µM (active) and 35.6 µM (active)
[2]
  Potency: inactive
[3]
  Potency: inactive
[4]
  Potency: inactive
[5]
  Potency: inactive
[6]
  Potency: inactive
[7]
  Potency: inactive
[8]
  Potency: inactive

## CC1=C(C=O)C(C)(C)CC=C1
[1]
  Potency: inactive
[2]
  Potency: inactive
[3]
  Potency: inactive
[4]
  Potency: inactive
[5]
  Potency: inactive
[6]
  Potency: inactive
[9]
  Potency: inactive
[10]
  Potency: inactive
[7]
  Potency: inactive
[8]
  Potency: inactive

## CCc1cc(C(C)(C)C)c(O)c(C(C)(C)C)c1
[1]
  Potency: inactive
[2]
  Potency: inactive
[3]
  Potency: inactive
[4]
  Potency: inactive
[5]
  Potency: inactive and 12.2 µM (active)
[6]
  Potency: inactive
[7]
  Potency: inactive
[8]
  Potency: inactive

## CN(C)c1ccc2nc3ccc(=[N+](C)C)cc-3sc2c1
[1]
  Potency: 15.3 µM (active) and 20 µM (active) and 17.4 µM (active)
[2]
  Potency: 24.3 µM (active) and 13.3 µM (active)
[3]
  Potency: 27.3 µM (active) and 11.9 µM (active)
[4]
  Potency: inactive
[5]
  Potency: 1.54 µM (active) and 750 nM (active)
[6]
  Potency: 2.62 µM (active) and 7.7 µM (active)
[9]
  Potency: 1.86 µM (active) and 1.93 µM (active) and 2.66 µM (active)
[10]
  Potency: inactive
[8]
  Potency: 5.92 µM (active) and 43.6 µM (active) and inactive

## O=C(Cl)c1cccc(C(=O)Cl)c1
[1]
  Potency: inactive
[2]
  Potency: inactive
[3]
  Potency: inactive
[4]
  Potency: inactive
[5]
  Potency: inactive
[6]
  Potency: inactive
[7]
  Potency: inactive
[8]
  Potency: inactive

## Cc1cc(C(C)(C)C)c(O)c(C(C)(C)C)c1
[1]
  Potency: inactive
[2]
  Potency: inactive
[3]
  Potency: inactive
[4]
  Potency: inactive
[5]
  Potency: inactive
[6]
  Potency: inactive
[7]
  Potency: inactive
[8]
  Potency: inactive

## CCOC(=O)C(C)C(C)=O (stereo unspecified)
[1]
  Potency: inactive
[2]
  Potency: inactive
[3]
  Potency: inactive
[4]
  Potency: inactive
[5]
  Potency: inactive
[6]
  Potency: inactive
[9]
  Potency: inactive
[10]
  Potency: inactive
[7]
  Potency: inactive
[8]
  Potency: inactive

## Cc1ccnc2c1NC(=O)c1cccnc1N2C1CC1
[1]
  Potency: inactive
[2]
  Potency: inactive
[3]
  Potency: inactive
[4]
  Potency: inactive
[5]
  Potency: inactive
[6]
  Potency: inactive
[7]
  Potency: inactive
[8]
  Potency: inactive

## c1cnc2cc3c(cc2n1)C1CNCC3C1
[1]
  Potency: inactive
[2]
  Potency: inactive
[3]
  Potency: inactive
[4]
  Potency: inactive
[5]
  Potency: inactive
[6]
  Potency: inactive
[9]
  Potency: inactive
[10]
  Potency: inactive
[8]
  Potency: inactive

## N[C@@H]1CONC1=O
[1]
  Potency: inactive
[2]
  Potency: inactive
[3]
  Potency: inactive
[4]
  Potency: inactive
[5]
  Potency: inactive
[6]
  Potency: inactive
[9]
  Potency: inactive
[10]
  Potency: inactive
[7]
  Potency: inactive
[8]
  Potency: inactive
